# Data: article PMC5540273 (PLoS ONE, 2017)
# Key:
# Details in all cases: concentration: 1 μM,replicates: in singlicate; n = 1
# [1] = system: FGFR1
# [2] = system: FGFR2
# [3] = system: FGFR3
# [4] = system: FGFR4
# [5] = system: FGR
# [6] = system: FLT1
# [7] = system: FLT3-autoinhibited
# [8] = system: FLT3
# [9] = system: FLT4
# [10] = system: FRK
# [11] = system: FYN
# [12] = system: GAK
# [13] = system: T1, GCN2(Kin.Dom.2,S808G)
# T1 construct: gene EIF2AK4
# [14] = system: GRK1
# [15] = system: T2, GRK2
# T2 construct: gene ADRBK1
# [16] = system: T3, GRK3
# T3 construct: gene ADRBK2
# [17] = system: GRK4
# [18] = system: GRK7
# [19] = system: GSK3A
# [20] = system: GSK3B
# 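Note: KINOMEscan kinase panel screen.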
SMILES,%Inh [1] [%],%Inh [2] [%],%Inh [3] [%],%Inh [4] [%],%Inh [5] [%],%Inh [6] [%],%Inh [7] [%],%Inh [8] [%],%Inh [9] [%],%Inh [10] [%],%Inh [11] [%],%Inh [12] [%],%Inh [13] [%],%Inh [14] [%],%Inh [15] [%],%Inh [16] [%],%Inh [17] [%],%Inh [18] [%],%Inh [19] [%],%Inh [20] [%]
Cc1n[nH]c2ccc(-c3cc(OC[C@@H](N)Cc4ccccc4)cnc3-c3ccoc3)cc12.O=C(O)C(F)(F)F.O=C(O)C(F)(F)F [GSK507358],0,0,0,0,45,2,0,0,5,0,12,82,0,0,0,21,34,0,80,49
CNC(=O)c1ccccc1Sc1ccc2c(/C=C/c3ccccn3)n[nH]c2c1,,86,81,12,85,99.6,15,0,100,0,14,10,0,25,22,44,11,0,0,9
Cc1cc2cn[nH]c2cc1-c1cccc2c(N)c(C(N)=O)nnc12,35,0,0,0,50,0,19,10,2,31,20,34,0,23,1,27,28,0,0,23
NC(=O)c1cc(-c2ccccc2)cc2c(C3CCNCC3)c[nH]c12 [GSK301362],32,19,3,9,14,37,25,47,12,2,21,15,38,0,0,0,2,0,0,14
CN(C)CC(O)COc1ccc(Nc2nccc(-c3cnn4nc(N5CCOCC5)ccc34)n2)cc1 (stereo not shown) [GW767488],2,6,3,1,93.5,11,40,58,24,0,15,75,56,23,0,0,81,37,4,61
C[C@H]1Oc2cc(cnc2N)-c2c(nn(C)c2C#N)CN(C)C(=O)c2ccc(F)cc21,12,26,0,0,33,0,0,26,0,92,19,25,0,95.8,2,0,0,94.3,21,0
Cl.Cl.NC[C@H](CC1CCCCC1)NC(=O)c1cc(Br)c(-c2ccnc3[nH]ccc23)s1 [GSK1581427],35,18,13,16,33,39,8,68,22,19,25,71,0,90.2,0,44,88,90,0,13
Cc1cc(C(=O)Nc2ccc(Oc3ccc4nc(NC(=O)C5CC5)cn4n3)cc2)nn1-c1ccccc1,21,28,7,13,59,88,18,97.5,94,0,13,6,0,0,0,0,6,0,0,0
Cc1ccc(-n2nc(C(C)(C)C)cc2NC(=O)Nc2ccc(OCCN3CCOCC3)c3ccccc23)cc1 [GW839464],,2,0,0,,67,0,29,58,48,0,0,0,0,5,0,16,0,29,0
Cc1ccc2c(-c3ccncc3)c(-c3ccc(F)cc3)nn2c1.Cl [GW461484],14,12,4,4,0,5,0,37,0,20,26,84,28,0,0,0,0,66,26,16
Cl.Oc1cc(-c2nc(-c3ccccc3)[nH]c2-c2ccncc2)ccc1Cl [SB-386023],6,2,0,0,56,2,0,12,8,73,40,43,20,2,0,0,20,7,17,40
CCn1c(-c2nonc2N)nc2c(C#CC(C)(C)O)nc(OCCN)cc21.Cl.Cl [GSK902056],0,100,7,0,30,16,0,0,0,6,0,9,9,19,0,39,14,0,63,36
CCN(CC)CCOc1ccc(Nc2ncc3cc(-c4c(Cl)cccc4Cl)c(=O)n(C)c3n2)cc1 [SB-601273],99.9,100,100,97.9,100,99,65,98.7,95.8,100,100,97,100,6,29,57,0,0,17,0
O=C(NCCCN1CCOC1=O)c1cnc(NCc2cc(Cl)ccc2Cl)nc1NC1CCCC1,10,24,19,13,29,6,0,21,5,18,12,4,29,22,0,0,2,0,10,0
